A selection: hits, their analogues and other compounds. The true share with any hit is near 1.2%.
RGS8-Gao reg – RGS8-Galphao binding modulators, primary screen, biochemical, multiplexed bead flow cytometry; Guanine nucleotide-binding protein G(o) subunit alpha (Homo sapiens), P09471; actives lie on both sides; response (percent of control binding), % at 10 µM; actives 0.34% (n = 220,000); in the data active means response below about 60% or above about 140%; inactive means in between;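 further: Galphao activated as the GDP aluminium fluoride complex binding bead-coupled RGS8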
Target sequence (P09471 whole entry, looked up): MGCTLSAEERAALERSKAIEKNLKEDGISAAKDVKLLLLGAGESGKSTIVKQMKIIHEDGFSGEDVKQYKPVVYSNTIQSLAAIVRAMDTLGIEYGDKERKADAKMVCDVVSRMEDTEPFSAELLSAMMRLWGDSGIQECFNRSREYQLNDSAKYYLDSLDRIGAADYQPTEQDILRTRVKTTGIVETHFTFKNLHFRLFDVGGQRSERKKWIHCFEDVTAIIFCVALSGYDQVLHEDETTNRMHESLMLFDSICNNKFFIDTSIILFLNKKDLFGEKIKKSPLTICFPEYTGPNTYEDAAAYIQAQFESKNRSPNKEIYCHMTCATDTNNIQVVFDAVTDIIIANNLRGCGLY
RGS16-Gao – modulators of RGS16 binding to Galphao, primary screen, biochemical, human proteins, multiplexed bead flow cytometry; actives 0.38% (n = 220,000); AID 1441, 2008; binding response (% of control), % at 10 µM; bead-based flow cytometry RGS16-Galphao binding, fluorescence; actives lie on both sides;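 further: Galphao activated by GDP with aluminum fluoride before binding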
Avidin fluor – green autofluorescence of compounds with avidin beads – biophysical, 488/530 nm, flow cytometry, artefact control, profiling panel; actives 0.38% (n = 220,000); fluorescence (KMESF) at 10 µM; compound fluorescence 488/530 nm; active compounds read high; in the data active means fluorescence above about 47
RGS4-Gao reg – modulators of RGS4 binding to Galphao, primary screen, biochemical, multiplexed bead flow cytometry | Guanine nucleotide-binding protein G(o) subunit alpha (Homo sapiens), P09471 | actives lie on both sides | binding response (% of control), % at 10 µM | actives 0.33% (n = 220,000); in the data active means binding response below about 49% or above about 150%; inactive means in between;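 further: fluorescent Galphao activated with aluminum fluoride binding bead-coupled RGS4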
RGS7-Gao – RGS7-Galphao binding modulators, primary screen, biochemical, multiplexed bead flow cytometry; actives 0.35% (n = 220,000); actives lie on both sides; binding response (% of control), % at 10 µM; in the data active means binding response below about 49% or above about 150%; inconclusive means no clear call, values can overlap the other calls; inactive means in between;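 further: fluorescent Galphao held in activated GDP-AlF4 state binding bead-coupled RGS7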
GSH fluor – compound fluorescence on glutathione beads, profiling panel, artefact control, biophysical, 488/530 nm, flow cytometry; GSH beads flow cytometry, compound fluorescence 488/530 nm; active compounds read high; fluorescence (KMESF) at 10 µM; actives 0.25% (n = 190,000); in the data active means fluorescence above about 89;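 further: glutathione beads carrying GST-tagged Bcl family fusion proteins plus one bare bead set; values are compound well signal with DMSO vehicle wells as background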
RGS4-Gao HTS – modulators of RGS–Galpha-o binding, primary screen, biochemical, multiplexed beads, flow cytometry, RGS4/7/8/16/19; actives 99% (n = 1,600); multiplexed bead flow cytometry; RGS4–Galpha-o binding response, % at 10 µM; AID 1504, 2009; shares compounds with RGS16-Gao;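 further: fluorescently labeled Galpha-o bound to GDP with aluminium fluoride binding biotinylated RGS beads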
Target sequence (P09471 whole entry, looked up): as above
Target sequence (P49798 whole entry, looked up): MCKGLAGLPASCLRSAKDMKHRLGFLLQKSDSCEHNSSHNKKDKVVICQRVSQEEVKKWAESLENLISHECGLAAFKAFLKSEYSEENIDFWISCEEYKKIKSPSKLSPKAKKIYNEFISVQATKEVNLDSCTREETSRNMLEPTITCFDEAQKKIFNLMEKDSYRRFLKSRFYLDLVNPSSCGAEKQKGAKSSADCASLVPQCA
Avidin counter – disruption of biotin probe capture by avidin, counter-screen for RGS protein interaction modulators, biochemical, flow cytometry, bead-based | shares compounds with RGS16-Gao | streptavidin beads, fluorescein-biotin binding | inhibition, % at 10 µM | 1,700 tested, under 10 active | AID 1783, 2009;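 active means inhibition above 50%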;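 further: median green fluorescence of gated singlet beads compared with DMSO control wells; 0% = DMSO wells and 100% = complete loss of bead fluorescence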
RGS8-Gao single – RGS8-Galphao binding modulators, confirmation, biochemical, multiplexed bead flow cytometry, single concentration; binding response (% of control), % at 10 µM; actives 3% (n = 1,700); bead-based flow cytometry RGS8-Galphao binding, fluorescence; actives lie on both sides; shares compounds with RGS16-Gao; in the data active means binding response below about 72% or above about 130%; inactive means in between;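 further: Galphao activated as GDP AlF4 complex before binding bead RGS8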
RGS7-Gao confirm – RGS7-Galphao binding modulators, confirmation, biochemical, multiplexed bead flow cytometry, single concentration; AID 1837, 2009; response (percent of control binding), % at 10 µM; bead-based flow cytometry RGS7-Galphao binding; actives lie on both sides; shares compounds with RGS16-Gao; actives 7.8% (n = 1,700); in the data active means response below about 75% or above about 130%; inactive means in between;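 further: fluorescent Galphao activated with GDP and aluminum fluoride binding bead-coupled RGS7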
RGS16-Gao single – modulators of RGS16-Galphao protein binding, confirmation, biochemical, single concentration, multiplexed bead flow cytometry; shares compounds with RGS16-Gao; response (% of control binding), % at 10 µM; AID 1838, 2009; bead-based flow cytometry; actives lie on both sides; actives 4% (n = 1,700); in the data active means response below about 74% or above about 130%; inactive means in between;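 further: Galphao activated as the GDP aluminium fluoride complex binding bead-coupled RGS16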
RGS4-Gao confirm – modulators of RGS4-Galphao protein binding, confirmation, biochemical, single concentration, multiplexed bead flow cytometry; actives lie on both sides; actives 4% (n = 1,700); binding response (% of control), % at 10 µM; AID 1840, 2009; shares compounds with RGS16-Gao; in the data active means binding response below about 74% or above about 130%; inactive means in between
RGS19-Gao conf – regulators of RGS19-Galphao binding, confirmation, biochemical, single point, multiplexed bead flow cytometry; shares compounds with RGS16-Gao; bead-based flow cytometry RGS19-Galphao binding; actives lie on both sides; response (percent of control binding), % at 10 µM; actives 5% (n = 1,700); in the data active means response below about 50% or above about 160%; inactive means in between;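 further: 100% = no compound control and 0% = blank background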
Starred values were filed as active, the others as inactive; i = inactive; ? = inconclusive; . = not tested or not shown; + = active, no number; [ ] = another dose, or the depositor's remark. Unless noted, how the calls were made is not given here.

SMILES	RGS8-Gao reg	RGS16-Gao	Avidin fluor	RGS4-Gao reg	RGS7-Gao	GSH fluor	RGS4-Gao HTS	Avidin counter	RGS8-Gao single	RGS7-Gao confirm	RGS16-Gao single	RGS4-Gao confirm	RGS19-Gao conf
COc1ccccc1C(=O)NN1C(=O)/C(=C/c2cccn2C)SC1=S	.	.	95*	.	.	.	.	-1	104	104	104	102	101
COc1ccc(C(=O)C[n+]2ccc3c(c2)nc(-c2cc(OC)c(OC)cc2OC)n3C)cc1	61	18*	5	75	68	17	75*	1	102	105	102	101	98
COC(=O)C(NC(=O)c1ccc(C)cc1)(Nc1cccc(C)n1)C(F)(F)F (stereo unspecified)	104	105	7	104	102	48	.	.	.	.	.	.	.
O=c1[nH]c(CN2CCOCC2)nc2ccccc12	95	99	19	94	93	13	.	.	.	.	.	.	.
COc1ccc(NC(=O)CSc2ncnc3c2cnn3CCc2ccccc2)cc1	19*	-12*	0	-20*	0.3*	9	.	-1	100	101	101	103	103
CCOC(=O)c1oc2cccc(OCC(O)CNC(C)C)c2c1C (stereo unspecified)	125	231*[activator]	127*	204*[activator]	184*[activator]	31	.	2	99	93	93	94	96
COc1ccc(C(CC(=O)Nc2ccccc2OC)n2cccc2)cc1 (stereo unspecified)	75	15*	8	93	88	4	93*	-2	102	102	103	103	102
Cc1ccc(NC(=O)CN(C)C(=O)COc2cccc3cccnc23)cc1	103	107	4	101	103	10	.	.	.	.	.	.	.
O=C(Nc1ccc(Cl)c(Cl)c1)Nc1ccc(Br)cc1F	102	103	6	98	100	8	.	.	.	.	.	.	.
COc1ccc2c(c1)c1nc(SCC(C)C)n(CCO)c(=O)c1n2C	49*	59	3	41*	42*	21	.	0	97	93	98	97	103
CCc1nnc(NC(=O)CN2CCN(c3ccccc3F)CC2)s1	105	114	14	104	107	12	.	.	.	.	.	.	.
O=C(CSc1nnc2n1CCCN2)c1ccc(Cl)cc1	-19*	88	-5	+[activator]	-278*	11	.	2	100	104	102	105	100
O=c1c2cc(Cl)ccc2[nH]c(=S)n1Cc1cccs1	72	17*	7	94	95	7	94*	-2	98	92	98	95	84
O=C(CNS(=O)(=O)c1c(Cl)cccc1Cl)OCC(=O)N1CCN(c2ccccc2)CC1	104	112	13	101	99	8	.	.	.	.	.	.	.
CSC1=NC(=O)/C(=C\c2cccc3ccccc23)S1	97	113	200*	124	223*[activator]	11	124*	-1	101	98	99	97	95
Nc1cc(=O)[nH]c(SCC(=O)Nc2ncc(C(F)(F)F)cc2Cl)n1	96	96	10	96	92	15	.	.	.	.	.	.	.
CC(C)(C)NC(=O)c1cccc(NC(=O)c2ccc(NC(=O)c3ccco3)cc2)c1	101	100	10	99	102	29	.	.	.	.	.	.	.
O=C(Nc1ccc2c(c1)OCO2)N1CCN(c2ccccc2Cl)CC1	100	100	14	103	99	14	.	.	.	.	.	.	.
Cc1ccccc1NC(=S)NC12CN3CN(CN(C3)C1)C2	96	94	8	94	100	14	.	.	.	.	.	.	.
CCCCCCn1c(SCC(=O)c2c(N)n(C)c(=O)n(C)c2=O)nc2ccccc21	109	107	7	104	101	45	.	.	.	.	.	.	.
O=C(N/N=C\c1c(O)ccc2ccccc12)c1ccc(Cn2cccn2)o1	43*	12*	1	57	58	9	57*	-1	94	88	90	93	128
COc1cc2[nH]c(=S)n(C3CCCC3)c(=O)c2cc1OC	117	182*[activator]	4	99	108	41	99*	3	104	104	102	103	116
CCn1nnnc1NCc1ccc(N2CCCC2)cc1	76	320	0	35*	65	22	.	-1	98	93	93	96	89
CC(C)Sc1nc2ccccc2n1CC(=O)O	103	103	11	100	102	14	.	.	.	.	.	.	.
